# Screens from PubChem.
# The entries come from a sample that favours hits as a whole.
# Methyltransferases = Primary Screen for Target Class Profiling of Small Molecule Inhibitors of Methyltransferases; actives 3.9% (n = 25,000); purified enzyme, MTase-Glo SAH luminescence; stronger effect = lower value; calls only at 40 µM; call rule not given here
#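 Each enzyme was assayed with SAM and its substrate. SAH formation detected by MTase-Glo luminescence; single-point 40 uM screen[…].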
# * = called active by the depositor; i = inactive; + = active, no number. % is scaled to controls: 0 for no effect and ±100 for the full control effect.
SMILES,Methyltransferases
CC(C)CCn1c(=O)c2ccc(C(=O)NC(C)C)cc2n2c(=O)n(Cc3ccc(Cl)cc3)nc12,i
Cn1cc(-c2cnc(Nc3ccc(F)c(Cl)c3)c3c2CCO3)cn1,i
CC1(C(=O)NCc2ccccc2)Cn2c(cc3ccccc32)C(=O)N1Cc1cccc(Cl)c1 (stereo not drawn),i
CCCn1c(=O)c2ccc(C(=O)NC(C)C)cc2n2c(SCC(=O)c3ccc(C)cc3)nnc12,i
CCOC(=O)c1cc(Nc2ccccc2)c2cc(Cl)ccc2n1,i
Cc1[nH]c2ccccc2c1C(=O)Cn1nc2n(Cc3ccc(F)cc3)c(=O)c3ccccc3n2c1=O,i
Cc1noc2c(Nc3ccc(C(N)=O)cc3)cc(-c3ccsc3)nc12,i
Cn1cnc(S(=O)(=O)NCCc2ccc(Cl)cc2)c1,i
COc1ccccc1CNC(=O)C1(C)Cn2nc(-c3ccccc3)cc2C(=O)N1CCc1ccco1 (stereo not drawn),i
CN(C)c1ccc(Nc2c3ccc(NC(=O)CCN4CCCC4)cc3nc3cc(NC(=O)CCN4CCCC4)ccc23)cc1,+
Cc1ccc(N2C(=O)c3ccccc3CC2(C)C(=O)NCc2ccccc2C)cc1 (stereo not drawn),i
CNc1cc2c(Nc3cccc(Br)c3)ncnc2cn1,+
CC1CCC(N2C(=O)c3ccc(-c4ccco4)n3CC2(C)C(=O)NC2CCCCCCC2)CC1 (stereo not drawn),i
CC(=O)Nc1c2n(c3ccccc13)CC(C)(C(=O)NC1CCCCC1)N(Cc1ccccc1C)C2=O (stereo not drawn),i
CC(C)OCCCNC(=O)C1c2c(n(C)c3ccccc23)SCC(=O)N1CCC1=CCCCC1 (stereo not drawn),i
CCCn1c(=O)c2ccc(C(=O)NC(C)C)cc2n2c(=O)n(CC(=O)Nc3cc(F)ccc3F)nc12,i
CC(C)[C@@](C)(O)[C@@H]1CN(c2nc(-c3[nH]nc4ncccc34)c(F)cc2Cl)CCN1,+
Cc1ccc(Cn2c(=O)c3ccc(C(=O)NC(C)C)cc3n3c(=O)n(Cc4cccc(Cl)c4)nc23)cc1,i
O=C(O)c1cc(N(Cc2ccc(C3CCCCC3)cc2)C(=O)c2ccc(Oc3ccccc3)cc2)ccc1O,+
C=C(C)C(=O)O[C@H]1C[C@@](C)(O)C(=O)CC(O)/C(C)=C\[C@H]2OC(=O)C(=C)[C@H]12 (stereo partly drawn),i
CCOC(=O)c1cc2n(n1)CC(C)(C(=O)NC1CCCCC1)N(c1ccc(C)cc1C)C2=O (stereo not drawn),i
COc1cccc(CN2C(=O)c3ccc(-c4ccco4)n3CC2(C)C(=O)NC2CCCCCCC2)c1 (stereo not drawn),i
COc1ccc(N2C(=O)c3cc4sccc4n3CC2(C)C(=O)NC2CCC(C)CC2)cc1Cl (stereo not drawn),i
COc1ccc(-c2cc3n(n2)CC(C)(C(=O)NCc2ccccc2)N(c2cc(C)ccc2C)C3=O)cc1 (stereo not drawn),i
COc1cc(CC(COC2OC(CO)C(O)C(O)C2O)c2cc(/C=C/CO)cc(OC)c2O)ccc1O (stereo not drawn),i
SMILES,Methyltransferases
O=C(Cn1ccc2cc(S(=O)(=O)N3CCCC3)ccc21)NC1CCCc2ccccc21 (stereo not drawn),i
O=C(NCCc1nc2cccnc2n1-c1ccccc1)c1cccnc1,i
CCc1cc2c(cc3n2CC(C)(C(=O)NC2CCCCC2)N(CC(C)c2ccccc2)C3=O)s1 (stereo not drawn),i
O=C(C1CCCC1)N1CC2(CCN(Cc3cccnc3)CC2)Cc2ccccc21,i
CCc1ccc(-c2cc3n(n2)CC(C)(C(=O)NC2CCCCC2)N(CCN2CCCC2)C3=O)cc1 (stereo not drawn),i
C[C@]12CC[C@@H]3c4ccc(O)c(O)c4CC[C@H]3[C@@H]1CCC2=O,+
CCCn1c(=O)c2ccc(C(=O)NC(C)CC)cc2n2c(SCC(=O)Nc3ccc(F)cc3)nnc12 (stereo not drawn),i
Cc1ccc(Cn2nc3n(CCC(C)C)c(=O)c4ccccc4n3c2=O)cc1,i
COc1ccc(NC(=O)c2cc3c(s2)CN(C2CCCC2)C3)c(OC)c1,i
Nc1[nH]nc2nnc(-c3c(-c4ccccc4)nn4ccccc34)cc12,+
CC1CCC(NC(=O)C2(C)Cn3c(ccc3-c3ccco3)C(=O)N2C2CCCC2)CC1 (stereo not drawn),i
Cc1ccccc1N1C(=O)c2cc3sccc3n2CC1(C)C(=O)NC1CCC(C)CC1 (stereo not drawn),i
CC(C)n1nc(-c2ccc(NC(=O)Nc3cccc(C(F)(F)F)c3)cc2)c2c(N)ncnc21,+
O=C(NCCc1ccccc1)c1ccc2c(=O)nc3c(-c4cccc(C(F)(F)F)c4)n[nH]n3c2c1,i
COc1cccc(N2CCN(C(=O)CCc3nnc4n(Cc5ccccc5)c(=O)c5ccccc5n34)CC2)c1,i
CC(N)(C(=O)O)c1ccc(C(=O)O)cc1 (stereo not drawn),i
CC1(C(=O)NCc2ccccc2)Cn2cnc(C(=O)NCc3ccccc3F)c2C(=O)N1C1CC1 (stereo not drawn),i
COc1cc2ncnc(Nc3cc(Br)c(O)c(Br)c3)c2cc1OC,i
COc1ccccc1CNC(=O)C1(C)Cn2nc(-c3ccccc3)cc2C(=O)N1c1ccccc1F (stereo not drawn),i
Cc1nc(CCNC(=O)c2cnc(-c3cccnc3)nc2)cc(=O)[nH]1,i
CC1=CC(=O)C(=C(C)C)CC2C1CCC2(C)O (stereo not drawn),i
CN1C(=O)c2cc3ccccc3n2CC1(C)C(=O)NCC(=O)NCCc1ccc(Cl)cc1 (stereo not drawn),i
CC(=O)Nc1c2n(c3ccccc13)CC(C)(C(=O)NC1CCCCC1)N(Cc1ccccc1F)C2=O (stereo not drawn),i
COc1cccc(Nc2ncc3c(n2)C(C)(C(=O)N2CCN(c4ccccn4)CC2)CC3)c1 (stereo not drawn),i
COC(=O)c1cc2n(n1)CC(C)(C(=O)NC1CCCCCC1)N(Cc1ccccc1OC)C2=O (stereo not drawn),i
C=C1C(=O)O[C@@H]2[C@H]3C(C)=CC(=O)C3=C(C)[C@@H](OC(=O)/C(C)=C\C)[C@H](O)[C@@H]12,i
C=C[C@H]1[C@H](O[C@@H]2O[C@H](CO)[C@@H](O)[C@H](OC(=O)/C=C/c3ccc(O)c(OC)c3)[C@H]2O)OC=C2C(=O)OCC[C@]21O,+
C=C1C(=O)OC2C1CCC(=C)C1CC(OC(C)=O)C(=C)C12 (stereo not drawn),+
